# Structures can show the parent of a compound that is named as a salt. ± gives the standard deviation of the averaged measurements.
# Assays:
# [1] = system: Klebsiella pneumoniae KPC-119; experiment: percent growth inhibition of drug alone vs DMSO control; higher = more growth inhibition; conditions: antibiotic (0.125x MIC): none (0.1% DMSO)
# [2] = system: Klebsiella pneumoniae KPC-119; experiment: percent growth inhibition of drug + antibiotic vs DMSO control; higher = more growth inhibition
# [3] = system: Klebsiella pneumoniae NCTC-13439; experiment: percent growth inhibition of drug alone vs DMSO control; higher = more growth inhibition; conditions: antibiotic (0.125x MIC): none (0.1% DMSO)
# [4] = system: Klebsiella pneumoniae NCTC-13439; experiment: percent growth inhibition of drug + antibiotic vs DMSO control; higher = more growth inhibition; conditions: antibiotic (0.125x MIC): ciprofloxacin
# [5] = antibiotic (0.125x MIC): colistin, 20 µM
# [6] = antibiotic (0.125x MIC): colistin, 7 µM
smiles,measurement,setting,value
CCN1CCC[C@H]1CNC(=O)c1c(O)c(Cl)cc(Cl)c1OC [Raclopride],percent growth inhibition of drug alone,[1]; 7 µM,-0.791 ± 2.4%
same,percent growth inhibition of drug alone,[1]; 20 µM,0.378 ± 5.2%
same,percent growth inhibition,[2]; [5],-4.39 ± 0.64%
CCN(CC)CCOC(=O)C1(C2CCCCC2)CCCCC1 [Dicyclomine hydrochloride],percent growth inhibition of drug alone,[1]; 7 µM,0.63 ± 2%
same,percent growth inhibition of drug alone,[1]; 20 µM,2.04 ± 2.2%
same,percent growth inhibition,[2]; [5],-2.28 ± 7.1%
C[C@@H]1CN(c2c(F)c(N)c3c(=O)c(C(=O)O)cn(C4CC4)c3c2F)C[C@H](C)N1 [Sparfloxacin],percent growth inhibition of drug alone,[1]; 7 µM,33.5 ± 3.3%
same,percent growth inhibition of drug alone,[1]; 20 µM,99.04 ± 0.49%
same,percent growth inhibition,[2]; [6],99.4 ± 0.42%
same,percent growth inhibition,[2]; [5],99.2 ± 0.83%
CO[C@@]1(NC(=O)CSCC#N)C(=O)N2C(C(=O)O)=C(CSc3nnnn3C)CS[C@@H]21 [Cefmetazole sodium salt],percent growth inhibition of drug alone,[1]; 7 µM,2.72 ± 1.2%
same,percent growth inhibition of drug alone,[1]; 20 µM,32.6 ± 2.3%
same,percent growth inhibition,"[2]; antibiotic (0.125x MIC): gentamicin, 7 µM",3.52 ± 6.6%
CC(Cc1cccc(C(F)(F)F)c1)NCCOC(=O)c1ccccc1 (stereo unspecified) [Benfluorex],percent growth inhibition of drug alone,[1]; 7 µM,1.43 ± 3%
same,percent growth inhibition of drug alone,[1]; 20 µM,-0.224 ± 0.36%
same,percent growth inhibition,[2]; [5],4.58 ± 2.8%
C=C1c2c(Cl)ccc(O)c2C(=O)C2=C(O)[C@]3(O)C(=O)C(C(N)=O)=C(O)[C@@H](N(C)C)[C@@H]3[C@@H](O)[C@H]12.O=C(O)c1cc(S(=O)(=O)O)ccc1O [Meclocycline sulfosalicylate],percent growth inhibition of drug alone,[1]; 7 µM,2.09 ± 6.8%
same,percent growth inhibition of drug alone,[1]; 20 µM,7.24 ± 1.1%
same,percent growth inhibition,[2]; [5],10.3 ± 2.3%
Oc1c(I)cc(Cl)c2cccnc12 [Clioquinol],percent growth inhibition of drug alone,[1]; 7 µM,12.1 ± 5%
same,percent growth inhibition of drug alone,[1]; 20 µM,44.53 ± 0.32%
same,percent growth inhibition,[2]; [6],47.2 ± 5.2%
same,percent growth inhibition,[2]; [5],98.97 ± 0.28%
CC(C)(C)CC(C)(C)c1ccc(OCCOCC[N+](C)(C)Cc2ccccc2)cc1 [Benzethonium chloride],percent growth inhibition of drug alone,[1]; 7 µM,2.21 ± 0.87%
same,percent growth inhibition of drug alone,[1]; 20 µM,2.03 ± 2.5%
same,percent growth inhibition,[2]; [6],4.69 ± 10%
same,percent growth inhibition,[2]; [5],97.15 ± 0.41%
NC1CCN(c2nc3c(cc2F)c(=O)c(C(=O)O)cn3-c2ccc(F)cc2F)C1 (stereo unspecified) [Tosufloxacin hydrochloride],percent growth inhibition of drug alone,[3]; 7 µM,56.5 ± 19%
same,percent growth inhibition of drug alone,[3]; 20 µM,99.38 ± 0.74%
same,percent growth inhibition,[4]; 7 µM,88.1 ± 8.8%
same,percent growth inhibition,[4]; 20 µM,99.03 ± 0.4%

# — the supplement of paper PMC6658780
